SMILES strings stand for the structures. Records with an inconclusive call do not appear. Unmarked numbers belong to inactive results. Calls of active or inactive are those of the source. The call rests on the fitted dose curve; in most records, active means well fitted curve in the direction sought with a large enough effect; inconclusive means small, poorly fitted or top-dose-only effect, or another doubt; inactive means no such curve, though single readings can be large; an effect the other way counts as inactive or inconclusive.

Consider 14 molecules from PubChem BioAssay (NCATS).

One experiment deals with CRL-7250. Nature of the experiment: Cytotoxic Profiling of Annotated Libraries Using Quantitative High-Throughput Screening (AID 1296008). Further: nearly all actives have a fitted effect of over 60% in size. Further: potency means the concentration at half of the fitted maximal effect. The settings on record: Five cell lines viability, CellTiter-Glo ATP luminescence, 48-72 h; max response: stronger effect = lower value. The method in brief: (§1)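 Cytotoxicity was measured as CellTiter-Glo ATP luminescence, read after 10 min at room temperature. Compound treatment of the cells lasted 48 or 72 hr at 37 degrees Celsius in a qHTS format.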
(ATP-based viability assays read luminescence as a measure of living cells.)

Another experiment has as its system HaCat. Described as above. The following applies: Five cell lines viability, CellTiter-Glo ATP luminescence, 48-72 h; max response: stronger effect = lower value. The method in brief: as §1
The next experiment has as its system KB-3-1. The description is as above. The settings on record: Five cell lines viability, CellTiter-Glo ATP luminescence, 48-72 h; max response: stronger effect = lower value. The method in brief: as §1
The next experiment relates to NIH3T3. Described as above. The settings on record: Five cell lines viability, CellTiter-Glo ATP luminescence, 48-72 h; max response: stronger effect = lower value. The method, boiled down:
as §1

Another experiment has as its system C33A. As to the kind of experiment: Primary qHTS to identify gynecologic anti-cancer compounds using libraries of approved drugs and bioactive compounds (AID 1345084). Further: nearly all actives have a fitted effect of over 55% in size. The settings on record: Gynecologic cancer cell panel viability, ATPlite luminescence, 48 h; series mostly up to 57.5 µM. The method, boiled down:
(§2)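 Cytotoxicity screen measuring ATP content by luciferase luminescence. Each compound is applied at five concentrations for 48 h at 37 C with 5% CO2.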
For orientation: qHTS replaces the single test concentration by a dilution series.

Another experiment concerns CAOV3. The description is as above. The following applies: Gynecologic cancer cell panel viability, ATPlite luminescence, 48 h; series mostly up to 57.5 µM. The method, boiled down:
as §2

A further experiment relates to CASKI. The experiment is described as above. The following applies: Gynecologic cancer cell panel viability, ATPlite luminescence, 48 h; series mostly up to 57.5 µM. The method in brief:
as §2

The test system of the next experiment is Es-2. The experiment is described as above. The settings on record: Gynecologic cancer cell panel viability, ATPlite luminescence, 48 h; series mostly up to 57.5 µM. The method, boiled down: as §2
In a further experiment the test system is HeLa. The description is as above. The settings on record: Gynecologic cancer cell panel viability, ATPlite luminescence, 48 h; series mostly up to 57.5 µM. The method in brief:
as §2

Another experiment relates to Hek293T. Described as above. The following applies: Gynecologic cancer cell panel viability, ATPlite luminescence, 48 h, control line for the selectivity index; series mostly up to 57.5 µM. The method, boiled down:
as §2

Another experiment deals with JEG-3. The description is as above. The following applies: Gynecologic cancer cell panel viability, ATPlite luminescence, 48 h; series mostly up to 57.5 µM. The method, boiled down:
as §2

A further experiment relates to OV90. Described as above. The settings on record: Gynecologic cancer cell panel viability, ATPlite luminescence, 48 h; series mostly up to 57.5 µM. The method, boiled down:
as §2

For the next experiment, the system named is PA-1. The description is as above. The settings on record: Gynecologic cancer cell panel viability, ATPlite luminescence, 48 h; series mostly up to 57.5 µM. The method in brief:
as §2
On the % scale 0 is the no-effect control and ±100 the full control effect.

As to `CC(C)(CNC(=O)c1cccc(-c2noc(C(F)(F)F)n2)c1)c1coc(-c2ccccc2)n1`, the max response with CRL-7250 was 1.16%; in the experiment on HaCat, -1.63%; with KB-3-1 it was -6.73%; in the experiment on NIH3T3, 4.1%. For the same molecule, the Potency result in the experiment on C33A, with CAOV3, in the experiment on CASKI, in the experiment with Es-2, in the experiment with HeLa and with Hek293T was “inactive” throughout. For the same molecule, the Potency result in the experiment on JEG-3, with OV90 and in the experiment with PA-1 was “inactive” in each case.
For `C=CCC1=C[C@]2(OC)[C@H](C)[C@@H](c3ccc4c(c3)OCO4)O[C@]2(OC)CC1=O`, the max response in the experiment with CRL-7250 was -2.76%; in the experiment on HaCat, -12.1%; with KB-3-1 it was -2.11%; in the experiment on NIH3T3 it was 1.18%. Also, the Potency entry with C33A, in the experiment on CAOV3, in the experiment on CASKI, in the experiment on Es-2, with HeLa and in the experiment with Hek293T was “inactive” each time. Also, the Potency result with JEG-3, with OV90 and with PA-1 was “inactive” in each case.
Consider `CCC(C)/C=C(C)/C=C/C1=CC2=CC(=O)C3(C)OC(C)(O)C(C(=O)OC)C3C2=CO1` (configuration not stated), for which the max response is 2.86% in the experiment on CRL-7250, 4.73% with HaCat, 0.0483% in the experiment with KB-3-1 and -9.14% with NIH3T3. The Potency result in the experiment on C33A, in the experiment with CAOV3, with CASKI, with Es-2, with HeLa and in the experiment with Hek293T was “inactive” in each case. Also, the Potency result in the experiment on JEG-3, in the experiment with OV90 and in the experiment with PA-1 was “inactive” throughout.
Regarding `NS(=O)(=O)c1ccc(N2N=C(c3ccccc3)CC2c2ccccc2)cc1` (configuration not stated), the max response is -0.316% in the experiment on CRL-7250, 4.65% in the experiment with HaCat, -12.2% with KB-3-1 and 2.93% with NIH3T3. Also, the Potency entry in the experiment on C33A, in the experiment with CAOV3, in the experiment on CASKI, in the experiment on Es-2, with HeLa and in the experiment with Hek293T was “inactive” throughout. The Potency entry in the experiment with JEG-3, in the experiment on OV90 and in the experiment with PA-1 was “inactive” throughout.
`CC(=O)OC[C@]12[C@H](OC(C)=O)[C@H](OC(=O)c3ccccc3)[C@@H]3[C@@H](OC(C)=O)[C@]1(OC3(C)C)[C@H](C)C[C@H](OC(C)=O)[C@@H]2OC(=O)c1ccccc1`: the molecule was classed as inactive in the experiment with CRL-7250. The values for the max response in the experiment with HaCat, with KB-3-1 and in the experiment with NIH3T3 were -0.678%, 4.67% and 3.09%, respectively. Further, the Potency entry in the experiment on C33A, in the experiment with CAOV3, with CASKI, with Es-2, with HeLa and with Hek293T was “inactive” each time. Besides, the Potency result with JEG-3, in the experiment with OV90 and with PA-1 was “inactive” throughout.
Regarding `c1cc(-c2cnn3cc(-c4ccc(N5CCNCC5)cc4)cnc23)c2cccnc2c1`, the result in the experiment on CRL-7250 was inactive. For the same molecule, the max response in the experiment with HaCat was 0.937%; in the experiment on NIH3T3, -2.87%. Moreover, in the experiment on KB-3-1, the Potency is 4.11 µM (active). In addition, the Potency result in the experiment with C33A, in the experiment with CAOV3, in the experiment on CASKI, in the experiment on Es-2, with HeLa and with Hek293T was “inactive” in each case. Besides, the Potency entry in the experiment with JEG-3, with OV90 and in the experiment with PA-1 was “inactive” throughout.
Turning to `Cc1ccc(C)c(NC(=O)[C@@H]2CCCN2S(=O)(=O)c2cccc3cccnc23)c1`, the max response in the experiment on CRL-7250 was -9.22%; in the experiment with HaCat, -26.4%; in the experiment on KB-3-1, 9.71%; in the experiment with NIH3T3 it was -29.5%. The Potency result in the experiment on C33A, with CAOV3, in the experiment on CASKI, in the experiment with Es-2, in the experiment on HeLa and in the experiment with Hek293T was “inactive” in each case. The Potency result in the experiment on JEG-3, in the experiment with OV90 and in the experiment on PA-1 was “inactive” throughout.
Take `Clc1ncoc1-c1c[nH]c2ccccc12`: the molecule was classed as inactive in the experiment on CRL-7250. The max response is -17.9% in the experiment with HaCat, 7.62% in the experiment with KB-3-1 and -6.46% in the experiment on NIH3T3. The Potency result with C33A, in the experiment on CAOV3, with CASKI, in the experiment on Es-2, in the experiment on Hek293T and in the experiment on JEG-3 was “inactive” each time. Besides, the Potency entry in the experiment with OV90 and with PA-1 was “inactive” in each case.
For `CC(C)Oc1ccc(-c2cnc3c(-c4ccnc5ccccc45)cnn3c2)cc1`, the max response in the experiment on CRL-7250 was 0.774%; with HaCat, 1.5%; in the experiment on KB-3-1, -13.7%; with NIH3T3 it was 3.7%. Also, the Potency result with C33A, in the experiment on CAOV3, in the experiment with CASKI, in the experiment with Es-2, with HeLa and in the experiment with Hek293T was “inactive” each time. Besides, the Potency result with JEG-3, in the experiment on OV90 and in the experiment with PA-1 was “inactive” in each case.
Consider `C/C(=C\CO[C@@H]1O[C@H](CO[C@H]2OC[C@](O)(CO)[C@H]2O)[C@@H](O)[C@H](O)[C@H]1O)C(C)(C)O`, for which the max response in the experiment with CRL-7250 was -3.13%; in the experiment with HaCat it was -2.99%; with KB-3-1, 2.14%; in the experiment with NIH3T3, 3.25%. Moreover, the Potency result with C33A, in the experiment on CAOV3, in the experiment with CASKI, in the experiment on Es-2, with HeLa and in the experiment with Hek293T was “inactive” each time. The Potency result with JEG-3, with OV90 and in the experiment with PA-1 was “inactive” each time.
For the molecule `O=C(NCCO)c1cccc(-c2cc(Nc3ccc(OC(F)(F)F)cc3)ncn2)c1`, the max response with CRL-7250 was 0.504%; with HaCat, -14.2%; in the experiment with KB-3-1, -22.2%; in the experiment on NIH3T3, -22.6%. Also, the Potency result in the experiment with C33A, with CAOV3, with CASKI, in the experiment with Es-2, in the experiment on HeLa and in the experiment with JEG-3 was “inactive” throughout. Further, the Potency result with OV90 and in the experiment with PA-1 was “inactive” in each case.
Regarding `C[C@@H]1CC[C@@]23CC[C@]4(C)[C@@](C=CC5[C@@]6(C)CC[C@H](O)C(C)(C)C6CC[C@]54C)(OC2=O)C3[C@H]1C` (some centres not stated), in the experiment with CRL-7250, the outcome was inactive. In addition, the max response in the experiment on HaCat was -10.7%; in the experiment with KB-3-1, 7.23%; in the experiment with NIH3T3 it was 0.572%. Besides, the Potency entry with C33A, in the experiment with CAOV3, in the experiment on CASKI, with Es-2, with HeLa and in the experiment on Hek293T was “inactive” throughout. The Potency entry in the experiment on JEG-3, with OV90 and in the experiment on PA-1 was “inactive” each time.
Regarding `CCOC(=O)C1=Cc2ccc(C(F)(F)C(F)(F)F)cc2N=C(N)C1`, the max response is -15.9% with CRL-7250, -0.757% in the experiment on HaCat, -20.4% with KB-3-1 and -6.78% in the experiment with NIH3T3. For the same molecule, the Potency entry with C33A, in the experiment with CAOV3, in the experiment with CASKI, in the experiment with Es-2, with HeLa and in the experiment on Hek293T was “inactive” throughout. Moreover, the Potency result in the experiment with OV90 and in the experiment with PA-1 was “inactive” throughout.
Consider `C[C@@H]1O[C@@H](O[C@H]2[C@@H](OC(=O)[C@]34CCC(C)(C)CC3C3=CCC5[C@@]6(C)C[C@H](O)[C@H](O[C@@H]7O[C@H](CO)[C@@H](O)[C@H](O)[C@H]7O[C@@H]7OC[C@@H](O)[C@H](O)[C@H]7O)[C@@](C)(C(=O)O)C6CC[C@@]5(C)[C@]3(C)CC4)OC[C@H](O)[C@@H]2O)[C@H](O)[C@H](O)[C@H]1O[C@@H]1OC[C@@H](O)[C@H](O)[C@H]1O` (some centres not stated), for which the max response is 4.52% in the experiment with CRL-7250, -2.16% in the experiment on HaCat and 1.11% in the experiment on NIH3T3. The Potency in the experiment with KB-3-1 is 2.45 µM (active). Besides, the activity change, negative = cytotoxicity in the experiment with C33A was -27.4% [at 6.55 µM]; with CAOV3, 2.23% [at 6.55 µM]; in the experiment on CASKI, -11.2% [at 6.55 µM]; with Es-2, 4.6% [at 6.55 µM]; with HeLa, -12.9% [at 6.55 µM]; in the experiment on Hek293T it was -3.38% [at 6.55 µM]. Moreover, the activity change, negative = cytotoxicity in the experiment on PA-1 was -26.7% [at 6.55 µM].
